In PubChem BioAssay AID1259313 (Sanford-Burnham Center for Chemical Genomics, 2017):
Hit rate of the full screen: of about 340,000 compounds, about 8,500 (2.5%) were called active. For the sample, actives were picked, then their nearest neighbours and some compounds at random. Values without a mark were called inactive.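 Rule for the calls: active = melting temperature shift of at least 10% of the positive control shift, at one fixed dose; inactive = the rest.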

What follows are molecules tested on Glutamate receptor ionotropic, NMDA 3A (GRIN3A) ligand-binding domain (assay: binders of NR3A ligand-binding domain, primary screen, biophysical, differential scanning fluorimetry, uHTS (AID 1259313)). Settings: NR3A LBD differential scanning fluorimetry, at 25 µM, hits give high values, 0% = protein alone, 100% = glycine-bound protein.
`COc1ccc(-c2ccc(CCC(=O)O)n2NC(=O)c2ccc(C(C)(C)C)cc2)cc1` gave a Tm shift relative to glycine control of -1.21%.
For `Cn1c(SCc2ccc(F)cc2)nnc1-c1ccncc1`, the Tm shift relative to glycine control was 1.71%.
In the case of `O=C(Nc1ccc(Sc2ccc(Br)cc2)cc1)c1ccco1`, the Tm shift relative to glycine control is reported as 11.6% (active).
`O=C(Cn1cc(C(=O)c2cccs2)c2ccccc21)NCc1cccs1` showed a Tm shift relative to glycine control of -6.3%.
In the case of `COc1ccc([C@H]2CC(=O)C=C(/C=C/c3ccc(Cl)cc3)C2)cc1`, the Tm shift relative to glycine control is reported as 25.2% (active).
Work on `Cc1ccc(NC(=O)NC(=O)c2ccccc2)cc1F` yielded a Tm shift relative to glycine control of -0.73%.
In the case of `O=C(Nc1ccccc1)c1ccc(NC(=O)c2cccs2)cc1`, the Tm shift relative to glycine control is reported as 27% (active).
Work on `CSc1cccc(NC(=S)N(Cc2ccccc2)Cc2ccccn2)c1` yielded a Tm shift relative to glycine control of -4.28%.
Work on `CC(C)C(=O)Nc1cccc(NC(=O)c2ccc([N+](=O)[O-])cc2Cl)c1` yielded a Tm shift relative to glycine control of -1.57%.
`O=C(CCC(=O)c1cccs1)Nc1nc2ccccc2s1` gave a Tm shift relative to glycine control of -1.65%.
Molecule `COCCNC(=S)N/N=C/c1c(C)[nH]c2ccccc12` has a Tm shift relative to glycine control of -4.38%.
In the case of `CCC(C)(C)NC(=O)/C=C/c1cc(OC)c(OC)c(S(=O)(=O)N2CCc3ccccc32)c1`, the Tm shift relative to glycine control is reported as 0.08%.
`O=C(COC(=O)c1ccc(Cl)nc1)NCc1ccc2c(c1)OCO2` showed a Tm shift relative to glycine control of -1.93%.
`C=CCC1(CC=C)CCCN1C(=O)c1cc(COc2ccc(-n3cncn3)cc2)on1` gave a Tm shift relative to glycine control of 1.48%.
In the case of `Cc1ccccc1Nc1nnc(SCC(=O)c2cc3ccccc3o2)s1`, the Tm shift relative to glycine control is reported as -23.4%.
`S=C1NC(c2ccccc2)=NCN1c1ccc(Br)cc1` gave a Tm shift relative to glycine control of -1.51%.
`COc1ccc(NC(=O)C2=CC(c3ccc(OC)c(OC)c3)=NS(=O)(=O)N2C)cc1` showed a Tm shift relative to glycine control of -11.9%.
Molecule `Cc1nn(C)c(C)c1S(=O)(=O)N1CCc2ccccc21` has a Tm shift relative to glycine control of -0.32%.
Work on `Oc1[nH]c2ccc(Br)cc2c1N=Nc1nn[nH]n1` yielded a Tm shift relative to glycine control of 4.42%.
`Cc1ccc(N/C(N)=N/c2nc(C(F)(F)F)cc(C(F)(F)F)n2)cc1` showed a Tm shift relative to glycine control of -6.73%.
In the case of `COc1ccc(-c2ccc(Nc3ccc(S(=O)(=O)N4CCCC4)cc3)nn2)cc1OC`, the Tm shift relative to glycine control is reported as 18.4% (active).
`Brc1ccccc1CN1CCC(Cc2ccccc2)CC1` showed a Tm shift relative to glycine control of 0.68%.
In the case of `O=C(Nc1ccccc1-c1ccccc1)c1cccs1`, the Tm shift relative to glycine control is reported as -0.76%.
`O=C1CC(NNc2ccccc2)C(=O)N1c1cccc(Cl)c1` (stereo not drawn) showed a Tm shift relative to glycine control of -0.68%.
In the case of `CC(C)C(=O)NCc1cc(-c2ccc(Cl)cc2)no1`, the Tm shift relative to glycine control is reported as 0.32%.
In the case of `Cc1nn(C)cc1N1C(=O)c2cccc3c(N)ccc(c23)C1=O`, the Tm shift relative to glycine control is reported as -0.63%.
For `S=C(Nc1ccc(Br)cc1)NC1CCN(Cc2ccccc2)CC1`, the Tm shift relative to glycine control was -2.33%.
`CC(=O)[C@@]12O[C@@H]1C[C@H]1[C@@H]3CC[C@H]4C[C@@H](O)CC[C@]4(C)[C@H]3CC[C@@]12C` showed a Tm shift relative to glycine control of 0%.
Molecule `Cc1cc(C(=O)NNC(=S)NC(C)c2ccccc2)cs1` (stereo not drawn) has a Tm shift relative to glycine control of -0.62%.
In the case of `OCCCNc1nccc(-c2cc(Nc3cccc(Cl)c3)ncn2)n1`, the Tm shift relative to glycine control is reported as 21.3% (active).
With `O=C(Nc1ccccc1)c1ccccc1NC(=O)C(F)(F)F` the Tm shift relative to glycine control was -1.92%.
Work on `CCCCSc1nc2c(c(=O)n1CC)SC(C)C2` (stereo not drawn) yielded a Tm shift relative to glycine control of -2.48%.
In the case of `O=C(Cc1c[nH]c2ccccc12)N/N=C/c1cccc(F)c1`, the Tm shift relative to glycine control is reported as -4.78%.
`Cc1cc(=O)oc2c1ccc1ccccc12` showed a Tm shift relative to glycine control of 0.49%.
With `Fc1c(F)c(C(F)(F)F)c(F)c(F)c1N1CCN(c2ccc3nnc(C(F)(F)F)n3n2)CC1` the Tm shift relative to glycine control was 33.4% (active).
`O=C(COc1ccc([N+](=O)[O-])cc1Cl)Nn1cnnc1` was tested, and the Tm shift relative to glycine control was 1.68%.
In the case of `CCOC(=O)c1cc(=O)c2ccc(OCc3ccccc3)cc2o1`, the Tm shift relative to glycine control is reported as 2.08%.
For `O=C(Cn1c(-c2ccc(Cl)cc2)noc1=O)N1CCN(c2ccccc2F)CC1`, the Tm shift relative to glycine control was -0.09%.
`COc1ccc(CN2CC(C(=O)NC3CCCCC3)CC2=O)cc1` (stereo not drawn) showed a Tm shift relative to glycine control of 2.45%.
In the case of `Cc1nn(C)cc1/C=C1\CCC/C(=C\c2cn(C)nc2C)C1=O`, the Tm shift relative to glycine control is reported as -1.19%.
With `COc1c(C)c2c(c(O)c1C/C=C(\C)CCC(=O)O)C(=O)OC2` the Tm shift relative to glycine control was 0.8%.
Work on `O=C(Cc1ccc(Cl)cc1)c1ccccc1` yielded a Tm shift relative to glycine control of -0.17%.
`CCOC(=O)C1Nc2ccc(C(F)(F)F)cc2C2C=CCC12` (stereo not drawn) was tested, and the Tm shift relative to glycine control was 52.4% (active).
`O=C(CCN1C(=O)C2CCCCC2C1=O)Nc1ccc(OC(F)F)cc1` (stereo not drawn) was tested, and the Tm shift relative to glycine control was 2.89%.
`COc1ccc(CNC(=O)COc2ccccc2C(=O)c2cnn(-c3ccccc3)c2)cc1OC` was tested, and the Tm shift relative to glycine control was 0.33%.
Molecule `O=c1c2cc(Br)ccc2nc(-c2cccc(Cl)c2)n1O` has a Tm shift relative to glycine control of -8.87%.
For `COc1ccc(NC(=O)/C(N=Nc2cccc(S(=O)(=O)Nc3ccc(SC(F)F)cc3)c2)=C(\C)O)cc1`, the Tm shift relative to glycine control was 28% (active).
`Cc1csc(NC(=O)CSc2nc(=O)cc(N)n2-c2ccc(F)cc2)n1` was tested, and the Tm shift relative to glycine control was -0.09%.
In the case of `O=C(NCc1ccccn1)Nc1ccc(Cl)cc1`, the Tm shift relative to glycine control is reported as -1.47%.
Work on `Cc1ccc2cc(C)c(N3CCC(C)CC3)nc2c1` yielded a Tm shift relative to glycine control of 3.71%.
In the case of `CC(C)(C)c1ccc(SCCc2ccncc2)cc1`, the Tm shift relative to glycine control is reported as 0.08%.
Molecule `CCOc1cc(/C=N/Nc2cc(C)nc3ccc(C)cc23)ccc1O` has a Tm shift relative to glycine control of -6.31%.
For `COc1cc(OC)c(C(=O)Nc2ccccc2-c2ccccc2)cc1OC`, the Tm shift relative to glycine control was 11.5% (active).
With `Cc1cc(NC(=O)c2ccc(F)cc2)ccc1NC(=O)c1ccco1` the Tm shift relative to glycine control was -2.39%.
In the case of `Cc1ccc(C)c(C(=O)N2CCC(n3nccc3NC(=O)C3CC3)CC2)c1`, the Tm shift relative to glycine control is reported as 0.44%.
`Cc1[nH]nc(-c2ccc(OCc3cnn(-c4ccccc4)c3)cc2O)c1Oc1ccc(Cl)cc1` was tested, and the Tm shift relative to glycine control was 22.7% (active).
Molecule `Nc1cc2c(cc1Br)-c1ccc(F)cc1C2=O` has a Tm shift relative to glycine control of -2.14%.
`CCOc1ccc(-c2cc(C(=O)N/N=C/c3ccc(O)cc3)c3ccccc3n2)cc1` was tested, and the Tm shift relative to glycine control was 3.69%.
In the case of `O=C(Cn1nnc(-c2ccccc2)n1)N/N=C/c1ccc(-c2ccc(Cl)cc2)o1`, the Tm shift relative to glycine control is reported as 384% (active).
`NNC(=O)CNC(c1ccccc1)c1cc(Cl)ccc1NC(=O)c1ccccc1` (stereo not drawn) was tested, and the Tm shift relative to glycine control was 2.13%.
Molecule `CCC1CCCCN1CCNS(=O)(=O)c1ccc2c(c1)CCN2C(C)=O` (stereo not drawn) has a Tm shift relative to glycine control of -1.49%.
`COc1cccc(CN(C)CC(O)COC(c2ccccc2)c2ccccc2C)c1` (stereo not drawn) showed a Tm shift relative to glycine control of -2.39%.
For `COc1ccc(-c2cc(C(=O)Nc3ccccc3O)c3ccccc3n2)cc1`, the Tm shift relative to glycine control was 21% (active).
With `COc1cc(OC)c(C(=O)NNC(=O)c2ccc(NS(=O)(=O)c3cccs3)cc2)cc1OC` the Tm shift relative to glycine control was 0.08%.
`O=C(NCc1cccs1)c1ccc(CS(=O)Cc2ccccc2Cl)o1` (stereo not drawn) gave a Tm shift relative to glycine control of 0.47%.
Molecule `O=C(NCCN1C(=O)C2C3C=CC(C3)C2C1=O)Nc1ccccn1` (stereo not drawn) has a Tm shift relative to glycine control of -0.55%.
`Cc1ccc(Br)c(NS(=O)(=O)c2cccc(C(=O)N3CCNC(=O)C3)c2)c1` showed a Tm shift relative to glycine control of -2.24%.
`O=[N+]([O-])c1cccc(C=NN=Cc2ccccc2O)c1` gave a Tm shift relative to glycine control of -1.4%.
In the case of `Cc1cccc(CC(=O)N2CCN=C2SCc2ccc([N+](=O)[O-])cc2)c1`, the Tm shift relative to glycine control is reported as -0.64%.
With `CC(C)(Oc1ccc(Cl)cc1)C(=O)OCC(=O)NCCc1ccc(S(N)(=O)=O)cc1` the Tm shift relative to glycine control was -1.31%.
`CCOC(=O)c1c(-c2cccc(C)c2)csc1NC(=O)c1c(-c2ccccc2)noc1C` showed a Tm shift relative to glycine control of -0.48%.
`Cc1cc(C)cc(OCC(=O)NNC(=O)c2cc3ccccc3oc2=O)c1` showed a Tm shift relative to glycine control of 2.22%.
For `O=C(C(=O)N1CCc2ccccc2C1)c1c[nH]c2ccccc12`, the Tm shift relative to glycine control was 1.51%.
For `CN(CC#CCC(c1ccccc1)c1ccccc1)C(C)(C)C`, the Tm shift relative to glycine control was -1.63%.
Molecule `CC(C)Nc1nnc(SCC(=O)c2c[nH]c3ccccc23)s1` has a Tm shift relative to glycine control of -3.26%.
`Cc1cc(NC(=O)C(C)SCC(=O)Nc2cccc(S(=O)(=O)N3CCCCCC3)c2)no1` (stereo not drawn) was tested, and the Tm shift relative to glycine control was -1.57%.
`O=[N+]([O-])c1ccc2[nH]c3c(c2c1)CCCC3O` (stereo not drawn) gave a Tm shift relative to glycine control of 5.4%.
In the case of `COc1ccc(-c2nn(-c3ccccc3)cc2/C=C2/SC(=S)N(CCCC(=O)O)C2=O)c(C)c1`, the Tm shift relative to glycine control is reported as 12.5% (active).
With `CC(Oc1ccc(-c2ccccc2)c(F)c1)c1ccn(S(=O)(=O)c2cccc3ccccc23)n1` (stereo not drawn) the Tm shift relative to glycine control was 1.41%.
In the case of `CCOc1ccc(NC(=O)c2ccc(NC(=O)CN3C(=O)C(=O)N(CC(C)C)C3=O)cc2)cc1`, the Tm shift relative to glycine control is reported as 28.5% (active).
`C/C(=N/NC(=O)C1COc2ccccc2O1)c1ccco1` (stereo not drawn) showed a Tm shift relative to glycine control of 0.45%.
In the case of `CCNS(=O)(=O)c1ccc(NC(=O)Nc2cccc(C(F)(F)F)c2)cc1`, the Tm shift relative to glycine control is reported as 38.8% (active).
Molecule `Cc1c(Nc2nc3ccccc3nc2NS(=O)(=O)c2cccs2)c(=O)n(-c2ccccc2)n1C` has a Tm shift relative to glycine control of 0.52%.
`Cc1cc(-n2nc(C)cc2C)n2ncc(-c3ccccc3)c2n1` showed a Tm shift relative to glycine control of 0.25%.
Work on `Cc1ccc(S(=O)(=O)N(C)c2ccc(OCC(=O)OCC(=O)N(CC#N)c3ccccc3)cc2)cc1` yielded a Tm shift relative to glycine control of 2.35%.
With `COc1ccc2nc(Nc3nc4cc5c(cc4s3)OCCO5)sc2c1` the Tm shift relative to glycine control was 12.4% (active).
`COc1cc(Br)c(-c2sc(Nc3ccccc3)n[n+]2-c2ccccc2)cc1OC` was tested, and the Tm shift relative to glycine control was -12%.
With `O=C(Cc1cccc2ccccc12)NNC(=O)Nc1ccc(Cl)cc1` the Tm shift relative to glycine control was 29.1% (active).
In the case of `Cc1oc2c(F)c(F)c(F)c(F)c2c1S(=O)(=O)Nc1cccc(C(F)(F)F)c1`, the Tm shift relative to glycine control is reported as 29.7% (active).
With `COc1ccc(NS(=O)(=O)c2cc(NC(=O)CC(=O)c3ccc([N+](=O)[O-])cc3)ccc2C)cc1` the Tm shift relative to glycine control was 24% (active).
`Cc1ccc(Cl)c(OCC(=O)NN2CCN(C)CC2)c1` was tested, and the Tm shift relative to glycine control was -1.17%.
Molecule `Cc1ccc2oc(=O)c3cnn(CC(=O)N4CCN(c5ccccn5)CC4)c3c2c1` has a Tm shift relative to glycine control of 0.6%.
For `COc1ccc(Cl)cc1NC(=O)NC(C)C(C)(C)C` (stereo not drawn), the Tm shift relative to glycine control was -7.8%.
